# In PubChem BioAssay (NCATS):
# Inconclusive results are not listed. Active and inactive are the calls of the source. Unless noted, calls follow the shape of the dose curve; as a rule, active = well fitted inhibition curve with a large enough effect; inconclusive = small, poorly fitted or top-dose-only effect; inactive = flat fitted curve, though single readings scatter.
# Experiments:
# [1] = qHTS for identification of novel therapeutic agents for treatment of microphthalmiaassociated transcription factor (MiT) renal cell carcinoma (RCC) (AID 1963991; calls by dose curve); conditions: CellTiter-Glo, 48 h; for z-score: stronger effect = lower value; for Potency: active = Z-AUC below -0.8 in all three lines
# How it was run: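 Viability of three TFE3-fusion renal carcinoma lines measured by CellTiter-Glo after 48 h treatment with each of 1912 compounds at 11 concentrations. Responses scaled between DMSO (100%) and empty wells (0%) before curve fitting.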
# 3D7 = experiment: qHTS profiling for inhibitors of Plasmodium falciparum proliferation (AID 504749); also: nearly all actives have a fitted effect of over 60% in size; conditions: P. falciparum in erythrocytes, SYBR Green DNA, 72 h; series mostly up to 28.7 µM
# How it was run: (§1)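 In a 72 h erythrocytic culture (37 C, humidified, 5% CO2) at 2.5% hematocrit and 0.3% starting parasitemia, compounds were tested; SYBR Green I in detergent lysis buffer stained parasite DNA overnight.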
# 7G8 = experiment: as above; conditions: P. falciparum in erythrocytes, SYBR Green DNA, 72 h; series mostly up to 28.7 µM
# How it was run: as §1
# AA1029 = experiment: as above; conditions: P. falciparum in erythrocytes, SYBR Green DNA, 72 h; series mostly up to 28.7 µM
# How it was run: as §1
# AS120 = experiment: as above; conditions: P. falciparum in erythrocytes, SYBR Green DNA, 72 h; series mostly up to 28.7 µM
# How it was run: as §1
# ATS95 = experiment: as above; conditions: P. falciparum in erythrocytes, SYBR Green DNA, 72 h; series mostly up to 28.7 µM
# How it was run: as §1
# C2A = experiment: as above; conditions: P. falciparum in erythrocytes, SYBR Green DNA, 72 h; series mostly up to 28.7 µM
# How it was run: as §1
# CP185 = experiment: as above; conditions: P. falciparum in erythrocytes, SYBR Green DNA, 72 h; series mostly up to 28.7 µM
# How it was run: as §1
# CP191 = experiment: as above; conditions: P. falciparum in erythrocytes, SYBR Green DNA, 72 h; series mostly up to 28.7 µM
# How it was run: as §1
# CP192 = experiment: as above; conditions: P. falciparum in erythrocytes, SYBR Green DNA, 72 h; series mostly up to 28.7 µM
# How it was run: as §1
# CP194 = experiment: as above; conditions: P. falciparum in erythrocytes, SYBR Green DNA, 72 h; series mostly up to 28.7 µM
# How it was run: as §1
# CP201 = experiment: as above; conditions: P. falciparum in erythrocytes, SYBR Green DNA, 72 h; series mostly up to 28.7 µM
# How it was run: as §1
# CP217 = experiment: as above; conditions: P. falciparum in erythrocytes, SYBR Green DNA, 72 h; series mostly up to 28.7 µM
# How it was run: as §1
# CP237 = experiment: as above; conditions: P. falciparum in erythrocytes, SYBR Green DNA, 72 h; series mostly up to 28.7 µM
# How it was run: as §1
# CP238 = experiment: as above; conditions: P. falciparum in erythrocytes, SYBR Green DNA, 72 h; series mostly up to 28.7 µM
# How it was run: as §1
# CP247 = experiment: as above; conditions: P. falciparum in erythrocytes, SYBR Green DNA, 72 h; series mostly up to 28.7 µM
# How it was run: as §1
# ATS189 = experiment: as above; conditions: P. falciparum in erythrocytes, SYBR Green DNA, 72 h; series mostly up to 28.7 µM
# How it was run: as §1
# CP203 = experiment: as above; conditions: P. falciparum in erythrocytes, SYBR Green DNA, 72 h; series mostly up to 28.7 µM
# How it was run: as §1
# CP211 = experiment: as above; conditions: P. falciparum in erythrocytes, SYBR Green DNA, 72 h; series mostly up to 28.7 µM
# How it was run: as §1
# CP215 = experiment: as above; conditions: P. falciparum in erythrocytes, SYBR Green DNA, 72 h; series mostly up to 28.7 µM
# How it was run: as §1
# [2] = TFE3-RCC UOK109 viability, measured here: UOK109 Z-AUC
# [3] = TFE3-RCC viability, measured here: UOK124 Z-AUC
# [4] = TFE3-RCC viability, measured here: UOK145 Z-AUC
# Potency is read from the fitted curve at half-maximal effect.
smiles,measurement,setting,value
OC[C@@H](O)[C@@H](O)[C@H](O)[C@@H](O)CO,z-score,[1]; [2],0.602
same,z-score,[1]; [3],0.356
same,z-score,[1]; [4],0.716
O=C(Nc1ccc(Oc2ccnc3[nH]ccc23)c(F)c1)c1cccn(-c2ccc(F)cc2)c1=O,z-score,[1]; [2],0.0941
same,z-score,[1]; [3],0.0675
same,z-score,[1]; [4],0.349
COC1=C(OC)C(=O)C(CC=C(C)CCC=C(C)CCC=C(C)CCC=C(C)CCC=C(C)CCC=C(C)CCC=C(C)CCC=C(C)CCC=C(C)CCC=C(C)C)=C(C)C1=O,z-score,[1]; [2],0.576
same,z-score,[1]; [3],0.211
same,z-score,[1]; [4],0.661
N#CC(=C(O)c1ccc(Cl)cc1Cl)c1nc2cc(Cl)ccc2c(=O)[nH]1,z-score,[1]; [2],0.465
same,z-score,[1]; [3],1.29
same,z-score,[1]; [4],0.266
C[C@]12CCC(=O)C=C1[C@@H]1CC1[C@H]1[C@H]3[C@@H]4C[C@H]4[C@@]4(CCC(=O)O4)[C@@]3(C)CC[C@H]12 (stereo partly specified),z-score,[1]; [2],0.661
same,z-score,[1]; [3],0.572
same,z-score,[1]; [4],-2.84
COC(=O)[C@H](CCCN=C(N)N)NS(=O)(=O)c1ccc(C)cc1,z-score,[1]; [2],0.843
same,z-score,[1]; [3],0.187
same,z-score,[1]; [4],0.701
CC(=O)OCC(=O)[C@@]12N=C(C)O[C@H]1C[C@H]1[C@@H]3CCC4=CC(=O)C=C[C@]4(C)[C@@H]3[C@@H](O)C[C@@]12C,z-score,[1]; [2],0.415
same,z-score,[1]; [3],0.48
same,z-score,[1]; [4],2.44
C=C(C)[C@@H]1CC[C@]2(C(=O)O)CC[C@]3(C)[C@H](CC[C@@H]4[C@@]5(C)CC[C@H](O)C(C)(C)[C@@H]5CC[C@]43C)[C@@H]12,z-score,[1]; [2],0.38
same,z-score,[1]; [3],0.714
same,z-score,[1]; [4],0.25
CC(=O)C1=C(O)C=C2Oc3c(C(C)=O)c(O)c(C)c(O)c3C2(C)C1=O (stereo unspecified),z-score,[1]; [2],0.861
same,z-score,[1]; [3],0.834
same,z-score,[1]; [4],-0.166
Cc1cc(-c2nnc3n2CCCCC3)c(C)n1-c1ccccc1,z-score,[1]; [2],0.931
same,z-score,[1]; [3],0.469
same,z-score,[1]; [4],0.656
CCN(C(=O)c1c(O)c2c(Cl)cccc2n(C)c1=O)c1ccccc1,z-score,[1]; [2],0.408
same,z-score,[1]; [3],0.904
same,z-score,[1]; [4],0.468
C[C@@H]1[C@H](C)CC[C@]2(C(=O)O)CC[C@]3(C)C(=CC[C@@H]4[C@@]5(C)C[C@@H](O)[C@H](O)[C@@](C)(CO)[C@H]5CC[C@]43C)[C@@H]12,z-score,[1]; [2],0.114
same,z-score,[1]; [3],0.271
same,z-score,[1]; [4],0.0304
Cc1cn([C@@H]2O[C@H](CO)[C@@H](O)[C@H]2F)c(=O)[nH]c1=O,z-score,[1]; [2],0.17
same,z-score,[1]; [3],0.993
same,z-score,[1]; [4],0.494
C[C@H]1C[C@H]2[C@@H]3CCC4=CC(=O)C=C[C@]4(C)[C@@H]3C(=O)C[C@]2(C)[C@@]1(O)C(=O)CO,z-score,[1]; [2],0.188
same,z-score,[1]; [3],0.279
same,z-score,[1]; [4],1.74
O=C1NC(=O)[C@@H](c2cn3c4c(cccc24)CCC3)[C@H]1c1c[nH]c2ccccc12,Potency,[1]; TFE3-RCC UOK109 viability,0.935 µM (active)
same,z-score,[1]; [2],-1.28
same,z-score,[1]; [3],-0.931
same,z-score,[1]; [4],-1.11
CCCCCCCCCCCC(CC1OC(=O)C1CCCCCC)OC(=O)C(CC(C)C)NC=O (stereo unspecified),z-score,[1]; [2],0.558
same,z-score,[1]; [3],-0.129
same,z-score,[1]; [4],0.669
same,Potency,3D7,1.12 µM (active)
same,Potency,7G8,2.51 µM (active)
same,Potency,AA1029,0.447 µM (active)
same,Potency,AS120,0.316 µM (active)
same,Potency,ATS95,0.794 µM (active)
same,Potency,C2A,0.562 µM (active)
same,Potency,CP185,0.708 µM (active)
same,Potency,CP191,0.562 µM (active)
same,Potency,CP192,inactive
same,Potency,CP194,9.53 µM (active)
same,Potency,CP201,inactive
same,Potency,CP217,2.24 µM (active)
same,Potency,CP237,0.794 µM (active)
same,Potency,CP238,0.708 µM (active)
same,Potency,CP247,0.398 µM (active)
COC[C@H](NC(=O)c1cnc(C)s1)C(=O)N[C@@H](COC)C(=O)N[C@@H](Cc1ccccc1)C(=O)[C@@]1(C)CO1,Potency,[1]; TFE3-RCC UOK109 viability,3.72 µM (active)
same,z-score,[1]; [2],-1.27
same,z-score,[1]; [3],-0.856
same,z-score,[1]; [4],-2.57
C=CC(=O)Nc1ccc2ncnc(Nc3ccc(OCc4cccc(F)c4)c(Cl)c3)c2c1,Potency,[1]; TFE3-RCC UOK109 viability,0.59 µM (active)
same,z-score,[1]; [2],-2.47
same,z-score,[1]; [3],-3.02
same,z-score,[1]; [4],-1.72
Nc1nc2c(c(=O)[nH]1)N(C=O)[C@H](CNc1ccc(C(=O)N[C@@H](CCC(=O)O)C(=O)O)cc1)CN2,Potency,3D7,inactive
same,Potency,7G8,inactive
same,Potency,AA1029,inactive
same,Potency,AS120,inactive
same,Potency,ATS189,inactive
same,Potency,ATS95,inactive
same,Potency,C2A,inactive
same,Potency,CP185,inactive
same,Potency,CP191,inactive
same,Potency,CP192,inactive
same,Potency,CP194,inactive
same,Potency,CP201,inactive
same,Potency,CP203,inactive
same,Potency,CP211,inactive
same,Potency,CP215,inactive
same,Potency,CP217,inactive
same,Potency,CP237,inactive
same,Potency,CP238,inactive
same,Potency,CP247,inactive
CC(C)C[C@H](NC(=O)[C@@H](NC(=O)c1cccc(-c2ccccc2)n1)[C@@H](C)O)B(O)O,Potency,[1]; TFE3-RCC UOK109 viability,0.469 µM (active)
same,z-score,[1]; [2],-1.47
same,z-score,[1]; [3],-3.68
same,z-score,[1]; [4],-3.39
C=CC(=O)Nc1cccc(Nc2nc(NC3CCC(N(C)C)CC3)nc3c2ncn3C(C)C)c1 (stereo unspecified),Potency,[1]; TFE3-RCC UOK109 viability,0.0469 µM (active)
same,z-score,[1]; [2],-3.03
same,z-score,[1]; [3],-0.935
same,z-score,[1]; [4],-1.36
CC(C)N1[N]C(=C2C=c3cc(O)ccc3=N2)c2c(N)ncnc21,Potency,[1]; TFE3-RCC UOK109 viability,1.87 µM (active)
same,z-score,[1]; [2],-1.06
same,z-score,[1]; [3],-1.57
same,z-score,[1]; [4],-0.805
O=C1c2c(O)cccc2[C@@H]([C@@H]2O[C@H](CO)[C@@H](O)[C@H](O)[C@H]2O)c2cc(CO)cc(O)c21,z-score,[1]; [2],0.509
same,z-score,[1]; [3],0.726
same,z-score,[1]; [4],0.571
